PubChem BioAssay (EPA / NIEHS)
Values joined by “and” are separate entries in the source; they are usually repeats but may differ in a detail not shown here. Equal values may be shown once. Where a structure was tested more than once in an assay, its records may differ in their call. Active and inactive are the calls of the source. The calls were made as follows: active = hit-call score of the fitted dose curve at least 0.9, where 1 is the maximum; inactive = score below 0.9.

Columns and labels:
[1] = ATG_CRE_CIS: Attagene CIS-FACTORIAL HepG2 Assay for human cAMP Responsive Element (CRE) binding protein 3 (AID 2282926); details: HepG2 CRE cis-reporter, Attagene multiplexed mRNA; actives raise or lower the signal
Procedure, shortened: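 Human liver HepG2, transient MRTU transfection, 24 h compound exposure. Total RNA → oligo(dT) RT → PCR → 6-FAM primer extension → HpaI cut → CE. Activity called both directions vs DMSO.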

[2] = molecular target: CCAAT/enhancer-binding protein beta (Homo sapiens) (UniProt P17676); assay: ATG_C_EBP_CIS: Attagene CIS-FACTORIAL HepG2 Assay for human CCAAT/Enhancer Binding Protein (C/EBP) beta (AID 2282927); details: HepG2 Attagene cis-factorial transcription factor reporter; actives raise or lower the signal
CCAAT/enhancer-binding protein beta (Homo sapiens), sequence (P17676 whole entry, looked up): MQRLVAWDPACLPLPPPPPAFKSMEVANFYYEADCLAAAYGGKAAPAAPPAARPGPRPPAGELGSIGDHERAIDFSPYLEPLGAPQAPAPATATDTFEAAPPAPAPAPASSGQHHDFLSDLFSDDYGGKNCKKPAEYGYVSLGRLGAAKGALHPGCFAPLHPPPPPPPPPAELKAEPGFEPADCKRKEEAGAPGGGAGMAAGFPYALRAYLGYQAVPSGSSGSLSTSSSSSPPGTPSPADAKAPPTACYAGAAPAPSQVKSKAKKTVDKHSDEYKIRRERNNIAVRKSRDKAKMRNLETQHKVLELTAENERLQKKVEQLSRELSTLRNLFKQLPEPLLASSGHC
Procedure, shortened: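 HepG2 transiently transfected with multiplexed reporter units under cis-regulatory promoters reporting endogenous C/EBPb activity. After 24 h exposure, reporter mRNA assayed by RT-PCR, fluorescent labelling, HpaI digestion and capillary electrophoresis; bidirectional fitting versus DMSO.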

[3] = ATG_CMV_CIS: Attagene CIS-FACTORIAL HepG2 Assay for human CMV (Internal Marker) (AID 2282928); details: HepG2 CMV promoter reporter, transcription factor profiling; actives raise or lower the signal;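 also: endpoint acts as a background internal control marker rather than a target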
Procedure, shortened: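 HepG2 cells transiently transfected with multiple cis-regulated reporter units; 24 h compound exposure. Reporter mRNA quantified by RT-PCR, 6-FAM primer-extension labeling, HpaI digestion and capillary electrophoresis; bidirectional fitting against DMSO baseline.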

[4] = ATG_DR4_LXR_CIS: Attagene CIS-FACTORIAL HepG2 Assay for human Liver X Receptor (LXR), DR4 submotif (AID 2282929); details: HepG2 Attagene DR4 cis-reporter, mRNA transcription; actives raise or lower the signal
Procedure, shortened: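 HepG2 cells were transiently transfected with multiple cis-regulated reporter units and dosed for 24 hours. The DR4 reporter mRNA was quantified by RT-PCR, 6-FAM labelling and capillary electrophoresis. Bidirectional fits used DMSO as baseline.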

[5] = molecular target: Aryl hydrocarbon receptor (Homo sapiens) (UniProt P35869); assay: ATG_Ahr_CIS: Attagene CIS-FACTORIAL HepG2 Assay for human Aryl Hydrocarbon Receptor (Ahr) (AID 2282930); details: HepG2 AhR cis-factorial reporter transcription; actives raise or lower the signal
Aryl hydrocarbon receptor (Homo sapiens), sequence (P35869 whole entry, looked up): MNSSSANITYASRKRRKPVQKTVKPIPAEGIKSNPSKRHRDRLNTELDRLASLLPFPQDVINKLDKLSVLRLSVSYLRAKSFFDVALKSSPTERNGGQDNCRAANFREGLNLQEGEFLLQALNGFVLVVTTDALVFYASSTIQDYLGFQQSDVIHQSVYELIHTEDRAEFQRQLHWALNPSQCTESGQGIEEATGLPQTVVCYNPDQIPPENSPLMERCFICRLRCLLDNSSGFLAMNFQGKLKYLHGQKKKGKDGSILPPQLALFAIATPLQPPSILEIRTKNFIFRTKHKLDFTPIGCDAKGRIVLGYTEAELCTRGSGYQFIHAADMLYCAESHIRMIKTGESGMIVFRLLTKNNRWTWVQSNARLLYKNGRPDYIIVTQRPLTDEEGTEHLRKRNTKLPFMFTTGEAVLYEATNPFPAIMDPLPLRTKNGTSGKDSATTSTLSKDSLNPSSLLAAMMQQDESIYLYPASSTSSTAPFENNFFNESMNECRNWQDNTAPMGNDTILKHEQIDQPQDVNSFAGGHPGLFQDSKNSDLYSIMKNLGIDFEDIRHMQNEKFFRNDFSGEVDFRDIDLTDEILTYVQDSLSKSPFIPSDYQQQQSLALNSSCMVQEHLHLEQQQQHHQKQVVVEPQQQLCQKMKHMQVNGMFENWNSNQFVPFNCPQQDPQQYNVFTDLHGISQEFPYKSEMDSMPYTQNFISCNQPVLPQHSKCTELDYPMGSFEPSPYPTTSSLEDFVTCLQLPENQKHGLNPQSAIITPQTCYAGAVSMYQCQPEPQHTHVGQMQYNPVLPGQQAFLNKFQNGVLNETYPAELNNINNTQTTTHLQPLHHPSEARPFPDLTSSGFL
Procedure, shortened: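 HepG2 cells transiently transfected with cis-element-driven multiplexed reporter units; endogenous AhR activity read as reporter mRNA 24 h after dosing, via RT-PCR, 6-FAM labelling, HpaI digestion and capillary electrophoresis. Bidirectional fit relative to DMSO.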

[6] = ATG_AP_1_CIS: Attagene CIS-FACTORIAL HepG2 Assay for human Activator Protein 1 (AP-1) (AID 2282931); details: HepG2 Attagene cis-factorial AP-1 reporter mRNA; actives raise or lower the signal
Procedure, shortened: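 HepG2 cells transiently transfected with cis-element-driven reporter transcription units, dosed for 24 hours. Reporter mRNA measured by RT-PCR, 6-FAM labelling, HpaI digestion and capillary electrophoresis. Bidirectional fitting against DMSO baseline.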

[7] = ATG_AP_2_CIS: Attagene CIS-FACTORIAL HepG2 Assay for human Activator Protein 2 (AP-2) (AID 2282932); details: HepG2 AP-2 cis-reporter, Attagene transcription factor profiling; actives raise or lower the signal
Procedure, shortened: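 Multiplexed mRNA reporter assay in HepG2: cis-regulated units report endogenous factor activity after 24 h treatment. Fluorescence from capillary electrophoresis of RT-PCR products gives the signal, with DMSO as baseline.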

[8] = ATG_BRE_CIS: Attagene CIS-FACTORIAL HepG2 Assay for human Bone Morphogenetic Protein (BMP) Response Element (BRE) (AID 2282933); details: HepG2 BMP response element reporter, Attagene transcription factor profiling; actives raise or lower the signal
Procedure, shortened: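 A HepG2 multiplex reporter system measured inducible reporter mRNA 24 h post-dosing. Detection: RT-PCR, 6-FAM primer extension, HpaI digestion, capillary electrophoresis. Activity fitted bidirectionally relative to DMSO.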

[9] = molecular target: Retinoic acid receptor alpha (Homo sapiens) (UniProt P10276); assay: ATG_DR5_RAR_CIS: Attagene CIS-FACTORIAL HepG2 Assay for human Retinoic Acid Receptor Alpha (RARE), DR5 submotif (AID 2282934); details: HepG2 Attagene cis-factorial RARE DR5 reporter, mRNA; actives raise or lower the signal;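 as to AC50: reporter responds to endogenous RAR alpha beta and gamma in HepG2 not RARA alone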
Retinoic acid receptor alpha (Homo sapiens), sequence (P10276 whole entry, looked up): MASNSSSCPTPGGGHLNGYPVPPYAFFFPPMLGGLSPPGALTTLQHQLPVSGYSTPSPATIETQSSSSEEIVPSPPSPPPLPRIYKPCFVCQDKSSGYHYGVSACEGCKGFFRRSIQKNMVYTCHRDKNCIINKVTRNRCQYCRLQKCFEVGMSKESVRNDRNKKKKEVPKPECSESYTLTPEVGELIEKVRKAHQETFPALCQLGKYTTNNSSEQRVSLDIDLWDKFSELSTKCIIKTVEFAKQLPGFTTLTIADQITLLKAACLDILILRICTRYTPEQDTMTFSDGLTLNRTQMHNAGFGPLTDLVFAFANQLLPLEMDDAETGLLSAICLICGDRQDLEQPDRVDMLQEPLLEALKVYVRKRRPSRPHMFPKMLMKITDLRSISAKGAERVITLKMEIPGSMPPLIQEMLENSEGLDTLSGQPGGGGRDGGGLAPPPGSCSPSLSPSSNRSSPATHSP
Procedure, shortened: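 HepG2 cells transiently transfected with multiplexed reporter units; DR5 cis-element drives reporter through endogenous transcription factors. After 24 h dosing, reporter mRNA quantified by RT-PCR, fluorescent labeling, HpaI digestion and capillary electrophoresis; bidirectional fitting versus DMSO.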

[10] = molecular target: Transcription factor E2F1 (Homo sapiens) (UniProt Q01094); assay: ATG_E2F_CIS: Attagene CIS-FACTORIAL HepG2 Assay for human E2F Transcription Factor 1 (AID 2282935); details: HepG2 Attagene cis-reporter, E2F reporter RNA transcripts; actives raise or lower the signal
Transcription factor E2F1 (Homo sapiens), sequence (Q01094 whole entry, looked up): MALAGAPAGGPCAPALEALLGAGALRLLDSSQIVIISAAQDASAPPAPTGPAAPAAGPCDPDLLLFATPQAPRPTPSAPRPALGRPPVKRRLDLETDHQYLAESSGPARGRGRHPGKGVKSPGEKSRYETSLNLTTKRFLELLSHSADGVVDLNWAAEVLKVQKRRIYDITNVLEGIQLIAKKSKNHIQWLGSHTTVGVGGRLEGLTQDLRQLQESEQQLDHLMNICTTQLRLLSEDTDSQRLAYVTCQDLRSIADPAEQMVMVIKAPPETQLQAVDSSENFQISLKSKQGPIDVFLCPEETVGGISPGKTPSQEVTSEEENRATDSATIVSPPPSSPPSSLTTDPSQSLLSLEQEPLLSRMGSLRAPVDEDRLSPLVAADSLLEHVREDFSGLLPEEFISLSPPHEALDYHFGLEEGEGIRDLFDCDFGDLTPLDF
Procedure, shortened: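 Measures reporter transcript levels via RT-PCR with capillary electrophoresis detection in HepG2 cells harboring cis-regulated reporter units; 24 h post-dose; bidirectional curve fitting with DMSO as baseline.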

Measured: AC50

CN1C(=O)N(c2ccccc2Br)Cc2cnc(Nc3ccc4c(c3)OCC(CO)O4)nc21 (centres undefined)
active: [1] 5.78 µM | [2] 2.61 µM | [4] 27.1 µM | [6] 4.77 µM
inactive: all other assays above

CC1=CC(=O)/C(=C(/C)O)C(=O)O1
not listed: [5]
inactive: all other assays above

c1ccc2ccccc2c1
not listed: [5]
inactive: all other assays above

CC/C(=C(/CC)c1ccc(O)cc1)c1ccc(O)cc1
inactive: [1] | [3] | [4] | [6] | [7] | [8] | [10]
active: [1] 15.9 µM | [3] 18 µM and 15.4 µM | [4] 7.89 µM [middle of 4 runs] | [6] 13.8 µM and 11.1 µM and 14.4 µM

Cc1ccc(C(C)C)cc1
inactive: all assays above

CN(C)C(=O)C1(N2CCCCC2)CCN(CC[C@@]2(c3ccc(Cl)c(Cl)c3)CN(C(=O)c3ccccc3)CCO2)CC1
active: [6] 0.463 µM
inactive: all other assays above

CCCCCCCCCCCC[N+](C)(C)C
active: [4] 22.4 µM and 33.4 µM | [6] 33.4 µM and 12.7 µM | [8] 33.4 µM and 27.1 µM
inactive: all other assays above

CCCCCCCC[Si](OCC)(OCC)OCC
active: [1] 54.5 µM | [3] 62.9 µM [middle of 4 runs] | [4] 126 µM [middle of 4 runs] | [6] 70.2 µM [middle of 4 runs] | [8] 159 µM | [9] 69.2 µM | [10] 153 µM
inactive: [1] | [7] | [8] | [9] | [10]

O=c1ccc2ccccc2o1
not listed: [5]
inactive: all other assays above

CCN(Cc1cccnc1)C(=O)c1cccc(Cl)c1[C@]1(C)C(=O)N(Cc2ccc(OC)cc2OC)c2ccc(Cl)cc21
inactive: [2] | [7] | [8]
active: [1] 10.8 µM | [3] 8.21 µM | [4] 7.45 µM | [5] 1.75 µM | [6] 10.3 µM | [9] 0.293 µM | [10] 7.42 µM

Cc1cn([C@H]2C[C@H](N=[N+]=[N-])[C@@H](CO)O2)c(=O)[nH]c1=O
active: [3] 27.4 µM
inactive: all other assays above

CCCCCCCCOc1ccc(C(=O)c2ccccc2)c(O)c1
active: [5] 59.1 µM
inactive: all other assays above

O=C=NCCCCCCN=C=O
inactive: all assays above

O=C(O)Cc1cc(I)c(Oc2ccc(O)c(I)c2)c(I)c1
inactive: [1] | [2] | [3] | [4] | [5] | [6] | [7] | [8] | [9] | [10]
active: [6] 160 µM and 100 µM and 74.8 µM | [7] 50.9 µM | [8] 89 µM

O=c1[nH]sc2ccccc12
active: [1] 45.4 µM
not listed: [5]
inactive: all other assays above

CCCCOC(=O)c1ccc(O)cc1
active: [1] 72.6 µM | [2] 100 µM | [4] 169 µM | [7] 136 µM | [8] 166 µM [middle of 4 runs]
inactive: [1] | [2] | [3] | [4] | [5] | [6] | [7] | [9] | [10]

CCCOC(=O)c1cc(O)c(O)c(O)c1
active: [3] 58.6 µM | [10] 169 µM
not listed: [5]
inactive: all other assays above

O=C(O)c1ccccc1-n1cc(C(=O)O)c(=O)c2cc(Nc3c(F)cc(F)cc3Cl)c(Cl)cc21
not listed: [5]
inactive: all other assays above
